Screens deposited in PubChem by National Center for Advancing Translational Sciences (NCATS).
POLH inh: inhibitors of human DNA polymerase eta. Q9Y253. recombinant Pol eta, fluorescent DNA replication assay. Potency, µM (highest dose often 114 µM), for the others: at the highest dose activity change, negative = inhibition, actives largely listed as inhibitors. hit rate 1.2% among 390,000; note: % is set by controls: 0 for no effect and ±100 for the full control effect
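Fluorescent replication assay: 50 nM final substrate added after a 15 min room-temperature compound preincubation with 10 nM enzyme. Signal taken at 0 min and again at 10 min.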
POLI inh: inhibitors of human DNA polymerase iota | hit rate 1% among 390,000 | Potency, µM (doses to about 115 µM), without a hit: top-dose activity, negative = inhibition, usual class: inhibitors | Q9UNA4 | Pol iota fluorescent replication assay, 10 min
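Fluorescent replication assay read twice, at 0 min and 10 min after adding 50 nM (final) substrate. Enzyme (10 nM) and compounds were first incubated 15 min at room temperature; enzyme-free buffer wells were negative controls.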
L3MBTL1 inh: blocks human L3MBTL1; Q9Y468; AlphaScreen L3MBTL1–H3K9me1 peptide binding; Potency, µM (series often up to 57.1 µM), without a hit: at the top dose activity, negative = inhibition, usual class: inhibitors; hit rate 0.66% among 230,000; note: % is set by controls: 0 for no effect and ±100 for the full control effect; nearly all actives have a fitted effect of over 60% in size
Target sequence (Q9Y468 whole entry, looked up): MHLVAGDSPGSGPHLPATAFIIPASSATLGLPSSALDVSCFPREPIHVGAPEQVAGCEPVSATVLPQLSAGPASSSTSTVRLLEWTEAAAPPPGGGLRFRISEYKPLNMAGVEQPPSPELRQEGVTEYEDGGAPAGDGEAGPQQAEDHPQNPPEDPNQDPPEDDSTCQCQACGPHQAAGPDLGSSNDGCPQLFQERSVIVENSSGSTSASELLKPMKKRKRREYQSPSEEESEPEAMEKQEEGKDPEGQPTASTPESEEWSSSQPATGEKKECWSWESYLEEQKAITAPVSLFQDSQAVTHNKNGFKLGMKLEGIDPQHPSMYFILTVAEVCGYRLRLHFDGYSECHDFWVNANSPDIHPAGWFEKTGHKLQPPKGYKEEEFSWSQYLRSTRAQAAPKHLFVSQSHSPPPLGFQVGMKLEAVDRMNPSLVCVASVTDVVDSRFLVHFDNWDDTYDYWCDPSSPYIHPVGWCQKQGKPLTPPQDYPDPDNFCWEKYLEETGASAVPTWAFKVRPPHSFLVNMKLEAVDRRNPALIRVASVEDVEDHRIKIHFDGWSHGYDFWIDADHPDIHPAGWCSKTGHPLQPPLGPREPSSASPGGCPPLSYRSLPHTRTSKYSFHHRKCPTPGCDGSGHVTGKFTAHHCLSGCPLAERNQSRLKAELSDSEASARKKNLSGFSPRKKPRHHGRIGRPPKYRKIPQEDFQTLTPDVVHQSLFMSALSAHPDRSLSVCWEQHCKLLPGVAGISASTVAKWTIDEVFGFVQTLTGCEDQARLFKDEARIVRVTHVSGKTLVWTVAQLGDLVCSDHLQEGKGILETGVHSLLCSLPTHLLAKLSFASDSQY
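L3MBTL1 50 nM + b-AHA-H3(1-15)K9me1 75 nM, 30 min RT; compound added, 30 min RT; streptavidin donor/Ni-chelate acceptor beads 10 ug/mL each final, 30 min RT dark; AlphaScreen read.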
Pol kappa inh: DNA polymerase kappa (human) inhibition; AID 588579; purified Pol kappa, fluorescent DNA synthesis assay, 10 min; Potency, µM (highest dose often 107 µM), for the others: at the top dose activity, negative = inhibition, actives largely listed as inhibitors; Q9UBT6; hit rate 0.53% among 400,000; note: % is set by controls: 0 for no effect and ±100 for the full control effect
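Readout: fluorescence, taken kinetically at 0 and 10 min. Conditions: 10 nM Pol kappa, 15 min RT compound preincubation, 50 nM substrate final. Controls: enzyme-free buffer wells.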
Pol beta inh: blocks human DNA polymerase beta activity | Pol beta primer extension/strand displacement, fluorescence kinetic | Potency, µM (doses to about 114 µM), inactives show top-dose activity change, negative = inhibition, hits mostly inhibitors | P06746 | hit rate 1.3% among 340,000; note: % is set by controls: 0 for no effect and ±100 for the full control effect
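Preincubation: enzyme (10 nM) with compound, 15 min, RT. Reaction: substrate added to 50 nM final. Reads: 0 and 10 min. Analysis: normalized, Hill fit.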
* hit, by the source's call; ? = inconclusive; / = not tested or not shown; [ ] = dose if it differs, or a comment. An excerpt weighted towards active compounds, which were near 2.4% of everything screened. Calls come from the whole dose curve; as a rule, active = well fitted curve in the direction sought with a large enough effect; inconclusive = small, poorly fitted or top-dose-only effect, or another doubt; inactive = no such curve, though single readings can be large; an effect the other way counts as inactive or inconclusive. Potency is the fitted concentration of half-maximal effect.

SMILES	POLH inh	POLI inh	L3MBTL1 inh	Pol kappa inh	Pol beta inh
COc1ccc(Cl)cc1NC(=O)c1cccc(S(=O)(=O)Nc2c(C)n(C)n(-c3ccccc3)c2=O)c1	-13%	?	/	?	/
CCOc1ccccc1NC(=O)CCNS(=O)(=O)c1ccc(NC(C)=O)cc1	-16%	-5%	/	2%	32%
COc1ccc(CNC(=O)C2CCCN(c3nnc(C)c4c(C)n(-c5ccc(C)cc5)nc34)C2)cc1 (configuration not stated)	?	38%	/	-4%	-19%
COc1ccccc1C(=O)NNC(=O)c1ccc2ccccc2c1	-17%	36%	2%	89µM*	12%
Cc1ccccc1NC(=O)CN1C(=O)S/C(=C/c2cccnc2)C1=O	-12%	-13%	/	13%	3%
COc1ccc(Cl)cc1NC(=O)c1c(NCc2cccs2)sc2c1CCCC2	50µM*	-8%	/	-9%[60.1 µM]	?
CC(=C1SC(=S)NC1=O)c1ccccc1	3%	89µM*	/	-10%	/
O=C(COc1ccccc1/C=C1\SC(=O)NC1=O)Nc1ccc(F)cc1	71µM*	52%	3%	-7%	?
CCSc1nnc(NC(=O)C2Cc3ccccc3CN2C(=O)c2ccco2)s1 (configuration not stated)	28µM*	?	?	?	22µM*
O=C(COC(=O)c1ccc(Br)o1)NCc1ccc(Cl)cc1	?	71%	?	-10%	/
COc1ccc(N(C(=O)COc2ccc(Br)cc2)S(=O)(=O)c2ccc(C)cc2)cc1	-15%	-4%	/	-17%	0%
Cc1ccc(Cl)cc1NC(=O)N1CCC(CN2CCCCCC2)CC1	-19%	7%	/	-12%	2%
O=C(OCC(=O)N1CCOCC1)c1ccc2c(c1)OCCO2	-13%	3%	2%	8%	11%
N#Cc1c(-c2ccco2)c2c([nH]c1=S)CCCC2	?	13µM*	?	-28%	28µM*
O=C(N/N=C/C=C/c1ccco1)c1ccncc1	-2%	16µM*	20%	79µM*	39%
Nc1nc(SCc2ccccn2)c2ncn(C3OC(CO)C(O)C3O)c2n1 (configuration not stated)	-17%	62%	/	-5%	/
CC(C)N1CCN(Cc2ccccc2-c2ccco2)CC1CCO (configuration not stated)	-9%	13%	-8%	14%[60.1 µM]	9%
CCOC(=O)c1cc(S(=O)(=O)NCc2ccc(Cl)cc2)[nH]n1	-8%	?	/	-9%[60.1 µM]	35%
O=C(CCc1ccccc1)NNC(=O)c1ccc(NC(=O)c2ccccc2)cc1	?	?	-1%	-19%	22µM*
CCN1C(=O)c2cccc3c(S(=O)(=O)NCc4ccco4)ccc1c23	-12%	32µM*	1%	-15%	1%
CCOC(=O)Cn1c(=O)oc2cc(S(=O)(=O)N3CCN(c4cc(C)ccc4C)CC3)ccc21	-19%	5%	/	-16%	-27%
COc1ccc2nc(NC(=O)c3nc(S(=O)(=O)Cc4ccc(C)cc4)ncc3Cl)sc2c1	?	89µM*	/	?	?
COc1ccc(/C=C/C(=O)O)cc1S(=O)(=O)N1CCCC1	18µM*	41%	-17%	-11%	?
Nc1ncnc2c1ncn2[C@@H]1O[C@H](C(=O)N2CCN(CC(=O)Nc3cccc4c3CNC4=O)CC2)[C@@H](O)[C@H]1O	/	/	/	-4%[60.1 µM]	/
O=C(Nc1nnc(-c2ccco2)s1)C1CCCCC1	?	-1%	-1%	4%	-12%
SMILES	POLH inh	POLI inh	L3MBTL1 inh	Pol kappa inh	Pol beta inh
CCOP(=O)(c1ccccc1)C1(C#N)CC1 (configuration not stated)	-5%	33%	/	-2%	44%
N#Cc1c(-c2ccco2)nc(SCC(=O)Nc2cccc(Cl)c2)[nH]c1=O	?	?	-14%	-16%	56µM*
Cc1ccc(S(=O)(=O)N2CCC(C(=O)OC3CCOC3=O)CC2)cc1C (configuration not stated)	-11%	43%	-9%	-2%	/
CCC(C)/C(C)=N/Nc1ccc(S(N)(=O)=O)cc1[N+](=O)[O-] (configuration not stated)	89µM*	116%	-23%	0%	5%
COc1ccccc1CCC(=O)Nc1ccc(S(=O)(=O)Nc2cc(C)nc(C)n2)cc1	-8%	13%	0%	-8%	/
CC(=O)N1CCCC1c1nc2ccccc2n1Cc1cccc(C)c1 (configuration not stated)	-15%	17%	/	-12%	-10%
N#Cc1c2c(c(Cl)n3c1nc1ccccc13)CCCC2	/	-14%	/	4%	/
Cn1c2ccccc2n2c(=O)cc(-c3ccccc3)c(C#N)c12	-1%	97%	2%	-7%	45µM*
Cc1c(CC(=O)O)c(=O)oc2c(C)c3occ(-c4ccccc4)c3cc12	-11%	116%	/	1%	20%
O=C(NC1CCSC1=O)c1cccc(C(=O)NC2CCSC2=O)c1 (configuration not stated)	?	?	-14%	-7%	50µM*
CCc1ccc(-c2csc(NC(=O)C3CC(=O)N(c4ccc5c(c4)OCCO5)C3)n2)cc1 (configuration not stated)	-18%	89µM*	-19%	-29%	?
COCCN1C(=O)/C(=C/c2ccc(OCc3ccc(C(=O)O)cc3)c(OC)c2)SC1=Nc1ccccc1	28µM*	5%	-19%	-3%	50µM*
C=CCn1c(COc2cccc(C)c2)nnc1SCC(=O)c1c(N)n(C)c(=O)n(C)c1=O	-15%	29%	/	4%	/
COc1ccc2[nH]c(-c3ccc(F)cc3F)cc(=O)c2c1	/	/	/	-2%	/
Cc1oc(-c2ccc(C(=O)NCc3ccc(N(C)C)cc3)cc2)nc1COc1ccccc1	1%	-14%	/	-13%	0%
COc1cc2c(cc1OC)C1O[C@](CCCCN3C(=O)c4ccccc4C3=O)(C2)Oc2c1c(=O)oc1ccc(F)cc21	/	/	/	/	3.5µM*
CC1(C)CCC2=C(O1)c1ccccc1C(=O)C2=O	22µM*	7.9µM*	/	-2%[60.1 µM]	0%[57.1 µM]
O=C(N/N=C/C=C/c1ccco1)/C(=C/c1ccccc1)NC(=O)c1ccccc1	79µM*	13µM*	-11%	?	2%
Cc1nnc2ccc(-c3ccc(NS(=O)(=O)c4ccccc4[N+](=O)[O-])cc3)nn12	40µM*	?	-21%	?	/
CCC(=O)NC(c1ccc(C)cc1)c1cc([N+](=O)[O-])c2cccnc2c1O (configuration not stated)	-13%	23%	22µM*	-27%	-16%
O=c1[nH]c(S)c(/C=C2\C=Nc3ccccc32)s1	40µM*	72%	-23%	-9%	31%
Cc1nc2c(C(=O)NCCc3ccc(Cl)cc3)c[nH]n2c(=O)c1Cc1ccc(Cl)cc1	89µM*	79µM*	/	?	22µM*
CSc1ccc(NC(=O)CSc2nc3[nH]c(=O)cc(O)c3s2)cc1	40µM*	?	?	56µM*	/
NC(=O)C(CC(=O)O)NC(=O)[C@@H]1CCCCNc2c(I)cc([N+](=O)[O-])cc2C(=O)N[C@@H](CO)C(=O)NCC(=O)N1 (some centres not stated)	/	/	?	/	35µM*
